Assay outcomes from PubChem BioAssay.
Giardia FBPA inh – inhibitors of Giardia lamblia fructose-1,6-bisphosphate aldolase. purified Giardia FBPA. Potency, µM (titrated, usually from 59.6 µM), for inactives: at the top dose activity, negative = inhibition, most hits filed as inhibitors. 0.71% of 290,000 active; also: potency is read from the fitted curve at half-maximal effect; % is scaled to controls: 0 for no effect and ±100 for the full control effect; nearly all actives have a fitted effect of over 55% in size
Target sequence (A8B2U2 whole entry, looked up): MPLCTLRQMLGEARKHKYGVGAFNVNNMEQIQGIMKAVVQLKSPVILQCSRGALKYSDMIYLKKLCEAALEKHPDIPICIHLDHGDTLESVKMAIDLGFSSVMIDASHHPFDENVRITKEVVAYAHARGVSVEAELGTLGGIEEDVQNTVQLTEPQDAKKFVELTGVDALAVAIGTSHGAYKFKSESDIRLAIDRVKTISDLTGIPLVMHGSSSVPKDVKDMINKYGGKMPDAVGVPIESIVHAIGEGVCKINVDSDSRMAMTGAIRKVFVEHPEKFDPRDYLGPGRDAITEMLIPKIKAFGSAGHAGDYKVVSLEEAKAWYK
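40 nM FBPA preincubated 10 min at RT with compound (up to 57.5 uM final), then substrate plus GAPDH/TPI/NAD/arsenate coupling and diaphorase/resazurin added. Fluorescence read after 20 min at RT, 525/598 nm.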
Pf growth 48h – P. falciparum growth inhibition at 48 hours (one generation); P. falciparum luciferase growth in erythrocytes, 48 h; Potency, µM (titrated, usually from 28.7 µM), without a hit: at the highest dose activity change, negative = inhibition, usual class: inhibitors; 5.9% of 310,000 active; also: potency is read from the fitted curve at half-maximal effect; % is scaled to controls: 0 for no effect and ±100 for the full control effect
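In quantitative HTS format, infected erythrocytes bearing luciferase-reporter parasites were treated for a single generation at 37 C. Luminescence after adding detection reagent served as the growth measure.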
NS1 function inh – inhibitors of influenza NS1 protein function | Potency, µM (doses to about 46.1 µM), without a hit: top-dose activity, positive = more growth | 0.4% of 270,000 active; calls by dose curve; also: potency is read from the fitted curve at half-maximal effect; actives are rising curves; nearly all actives have a fitted effect of over 50% in size
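Recovery from NS1-induced slow growth read by OD600 in budding yeast switched to galactose assay medium (pH 6.0, -URA) at 1:100 dilution. Compound 23 nl per well; the matching strain lacking NS1 serves as control.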
Pf growth 96h – P. falciparum growth inhibition at 96 hour, primary screen for plastid delayed-death inhibitors; P. falciparum luciferase reporter growth, 96 h; Potency, µM (doses to about 28.7 µM), for inactives: top-dose activity change, negative = inhibition, usual class: inhibitors; 6.9% of 320,000 active; AID 504834; also: potency is read from the fitted curve at half-maximal effect; % is scaled to controls: 0 for no effect and ±100 for the full control effect
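Compounds incubated with erythrocytes infected by luciferase-expressing P. falciparum (2% hematocrit, 0.05% parasitemia final) for 96 hours, 37 C in 5% CO2. Growth inhibition scored as decreased luciferase luminescence.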
Shiga toxin inh – blocks Shiga toxin action in Vero cells. AID 2315. 9.2% of 290,000 active. inhibition, % at 38.7 µM. Vero cells, Shiga toxin protein synthesis inhibition reporter; in the data active = inhibition mostly above about 28%, no sharp cut-off; inactive = mostly below about 43%; also: 0% is about no effect
Cycloheximide cs – counter-screen hit for Shiga toxin inhibitors, cycloheximide; cell reporter, cycloheximide protein synthesis inhibition counterscreen; max response, %; 12% of 300,000 active; in the data active = max response mostly above about 13%, no sharp cut-off; inactive = mostly below about 14%; also: read at 38.3 µM for the half of the compounds with a filed dose; 0% is about no effect
* = called active by the depositor; ? = inconclusive; . = not tested or not shown; [ ] = remark or other dose. Only some compounds are listed: those with a hit (about 21% of all), similar ones and a draw of the others. Unless noted, calls follow the shape of the dose curve; as a rule, active = well fitted curve in the direction sought with a large enough effect; inconclusive = small, poorly fitted or top-dose-only effect, or another doubt; inactive = no such curve, though single readings can be large; an effect the other way counts as inactive or inconclusive.

SMILES | Giardia FBPA inh | Pf growth 48h | NS1 function inh | Pf growth 96h | Shiga toxin inh | Cycloheximide cs
c1cncc(CNc2nc(-c3ccoc3)nc3ccccc23)c1 | -18.1% | . | . | . | . | .
Cc1ccc(NC(=O)c2ccc([N+](=O)[O-])o2)cc1S(=O)(=O)N1CCOCC1 | -17.2% | 9.28µM* | . | 9.28µM* | 27.6 | 32.5
CCOC(=O)c1c(NC(=O)c2c(-c3ccccc3)noc2C)sc(C)c1-c1ccccc1 | -2.5% | . | 14.3% | 6.57µM* | -5.2 | -6.1
O=C(Nc1ccccc1)Nc1cccc(Cl)c1 | -3.5% | . | -174.2% | ? | 106.9* | 55.6*
CC(C)CNC(=O)c1cc(-c2ccc(Cl)c(Cl)c2)on1 | 4.4% | 0.0% | -6.4% | 23.0% | 35.6 | 13.6
CCN(CC)S(=O)(=O)c1ccc2oc(SCC(=O)Nc3cc(C)on3)nc2c1 | . | ? | . | 2.08µM* | . | .
CCn1c(=O)c(C(=O)Nc2ccccc2F)c(O)c2ccccc21 | 11.4% | -6.1% | -10.3% | ? | 43.1 | 9.1*
Cc1cccc(CNC(=O)Cn2ccc3cc(S(=O)(=O)N4CCCC4)ccc32)c1 | 1.8% | -16.3% | 6.7% | ? | -3.0 | -2.4
Cc1sc(NC(=O)c2ccco2)c(C(c2cccnc2)N2CCC(C)CC2)c1C (stereo not given) | 1.0% | 1.85µM* | -107.4% | . | 1.7 | -4.0
COc1ccc(CC(=O)OCC(=O)Nc2ncc(Cl)c(C)c2Cl)cc1 | . | 8.2% | . | 67.9% | . | .
COc1ccc(OCC(=O)Nc2ccc3c(c2)nc(CCn2ccccc2=O)n3C)cc1 | . | ? | -6.5% | 5.22µM* | 13.8 | 5.0
CCc1ccccc1NC(=S)N(CCN1CCOCC1)Cc1ccccc1F | 6.0% | -21.7% | 2.3% | 10.4µM* | -12.0 | -3.5
CN1CCC(OC(=O)C(Oc2ccc(Cl)cc2)Oc2ccc(Cl)cc2)CC1 | . | 4.8% | . | -1.3% | . | .
CCOC(=O)c1cc2sc(C)cc2n1CC(=O)N1CCc2ccccc21 | 1.7% | . | 2.4% | ? | 3.5 | -1.6
Cc1cnc(NC(=O)c2cccs2)s1 | -6.6% | 206.2% | -40.2% | 293.3% | 67.3* | 28.8*
N#Cc1ccc(COc2cccc3cccnc23)cc1 | -4.1% | 52.3% | 1.1% | 34.0% | 35.7* | 24.9*
CCc1ccc(/C=C2/SC(=S)N(CCC(=O)NCCCN3CCOCC3)C2=O)cc1 | 7.2% | ? | 20.1% | ? | 90.6* | 48.2*
CC1(c2ccc(OC(F)F)cc2)NC(=O)N(CC(=O)Nc2ccc(OC(F)F)cc2)C1=O (stereo not given) | 3.9% | 6.9% | -4.2% | 10.6% | 3.3 | -7.8
O=C1C2C=CC=CC2=NC(=S)N1CCN1CCC(=C(c2ccc(F)cc2)c2ccc(F)cc2)CC1 (stereo not given) | -5.5% | . | ? | . | . | .
Cc1nc2ccc(S(=O)(=O)Nc3cccc(-c4nc5cccnc5s4)c3C)cc2s1 | 22.8% | 0.7% | 4.5% | ? | -12.6 | -2.2
COc1ccccc1NS(=O)(=O)c1cccc(NC(=O)Nc2ccc(Cl)cc2)c1 | -14.5% | ? | 4.9% | 10.4µM* | 21.7 | 1.2
COC(=O)C(=Cc1ccc(OCc2ccc([N+](=O)[O-])cc2)c(OC)c1)C(=O)OC | -2.2% | ? | -1.4% | -1.8% | 41.8* | 23.9*
CC[C@@H](C)[C@H](NC(=O)OCc1ccccc1)c1nnc([C@@H](NC(=O)OCc2ccccc2)[C@@H](C)CC)o1 | 4.7% | 10.4µM* | 4.3% | 10.4µM* | -0.6 | 0.9
O=C1[C@H]2[C@H]3[C@H](O)[C@H](O)C/C(=N/OC[C@@H](O)COCc4ccco4)[C@H]3CC[C@@H]2C(=O)N1C1CCCCC1 | 2.7%[12.9 µM] | . | . | . | . | .
COc1cc(NC(=S)N2CCN(CCO)CC2)c(OC)cc1Cl | -2.6% | 44.7% | -8.2% | -22.7% | 15.3 | 0.9
SMILES | Giardia FBPA inh | Pf growth 48h | NS1 function inh | Pf growth 96h | Shiga toxin inh | Cycloheximide cs
O=c1[nH]c2sccc2c2ccccc12 | -7.8% | . | . | . | -2.9 | -2.3
CCOc1ccc(NC(=O)NCc2cccnc2)cc1 | -2.2% | 33.8% | -0.8% | ? | 18.1 | -3.2
CC(C)CC(=O)Nc1ccc(-c2cn3ccsc3n2)cc1 | 2.1% | 73.8% | -6.6% | 13.1µM* | 32.6* | 18.5*
Cc1ccc(CNC(=O)COC(=O)c2cncc(Br)c2)cc1 | -0.4% | ? | . | 2.7% | -5.0 | 0.9
CC(C)C(=O)NNC(=O)CSc1nnnn1C(C)C | 0.8% | 21.0% | 6.0% | ? | 7.1 | -2.1
Cc1cc(Br)ccc1NC(=O)CSc1nnc(CN2CCOCC2)n1C | -25.0% | -1.1% | -7.0% | 2.6% | -13.9 | -2.8
